TEAD-YAP inh = TEAD-YAP interaction inhibition; HEK-TIYL cells, TEAD-Gal4/YAP UAS-luciferase luminescence; inhibition, % at 9.12 µM; hit rate 1.4% among 640,000; AID 1259422; in the data active means inhibition above about 32%
FBW7 act = activators of human E3 ligase FBW7; hit rate 0.13% among 650,000; AID 1259310; AlphaScreen FBW7–phospho-cyclin E peptide binding, activator screen; Q969H0; normalized activity (activation), % at 26.1 µM; in the data active means normalized activity above about 1.9%;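 further: purified mutant Fbw7 with reduced substrate affinity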
Target sequence (Q969H0 whole entry, looked up): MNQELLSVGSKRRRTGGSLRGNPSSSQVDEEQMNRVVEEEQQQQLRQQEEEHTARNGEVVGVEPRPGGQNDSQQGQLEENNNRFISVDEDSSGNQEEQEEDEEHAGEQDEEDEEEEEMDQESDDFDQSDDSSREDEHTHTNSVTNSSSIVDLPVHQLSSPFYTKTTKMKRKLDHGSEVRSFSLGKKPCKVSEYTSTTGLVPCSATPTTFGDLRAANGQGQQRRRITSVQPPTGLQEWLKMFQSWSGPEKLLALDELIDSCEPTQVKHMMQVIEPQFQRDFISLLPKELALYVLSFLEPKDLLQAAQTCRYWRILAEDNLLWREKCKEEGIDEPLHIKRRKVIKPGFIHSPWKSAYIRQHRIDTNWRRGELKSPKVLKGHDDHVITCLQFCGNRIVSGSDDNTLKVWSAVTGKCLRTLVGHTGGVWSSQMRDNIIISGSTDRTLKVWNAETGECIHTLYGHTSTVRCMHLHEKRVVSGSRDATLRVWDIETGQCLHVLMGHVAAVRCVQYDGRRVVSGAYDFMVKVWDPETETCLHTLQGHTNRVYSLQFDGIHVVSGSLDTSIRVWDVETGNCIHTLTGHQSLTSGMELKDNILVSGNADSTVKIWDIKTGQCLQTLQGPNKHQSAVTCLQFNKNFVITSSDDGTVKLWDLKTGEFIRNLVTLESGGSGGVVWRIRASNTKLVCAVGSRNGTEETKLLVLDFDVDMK
MITF inh = human MITF inhibition, primary screen; O75030; AlphaScreen MITF homodimerization, bead proximity signal; inhibition, % at 2.6 µM; hit rate 0.91% among 650,000; in the data active means inhibition above about 50%
GPR151 ag = activators of human GPR151; Q8TDV0; PathHunter beta-arrestin GPR151 cells, luminescence; activation, % at 11.2 µM; hit rate 1% among 650,000; in the data active means activation above about 4.9%
A number is an active result; n = inactive. Most compounds without a hit are left out; they make up all but 3.5% or so of the library.

SMILES | TEAD-YAP inh | FBW7 act | MITF inh | GPR151 ag
COc1ccc(-c2nc(Nc3ccc(NC(C)=O)cc3)c3ncn(-c4ccccc4)c3n2)cc1 | 41 | n | n | n
O=Cc1nc(-c2cccc([N+](=O)[O-])c2)n2ccccc12 | n | n | n | n
c1ccc(-n2cnc3c(NC4CC4)nc(Nc4ccccn4)nc32)cc1 | 47 | n | n | n
CC1(C)CC(=O)C2=C(C1)N(c1cccc([N+](=O)[O-])c1)C(N)=C(C#N)C2c1ccsc1 (stereo unspecified) | n | n | n | n
COc1ccc(OC)c(/C=C2/SC(=Nc3ccc(C)cc3)NC2=O)c1 | 51.4 | n | n | n
CCOC(=O)c1sc2ncnc(NCC(OCC)OCC)c2c1C | n | n | n | n
NS(=O)(=O)c1cc(Cl)c(NC(=O)c2c(O)c3ccccc3[nH]c2=O)c(Cl)c1 | n | n | n | n
CC1CCc2nc(NC(=O)C(C)C)sc2C1 (stereo unspecified) | n | n | n | n
COc1ccccc1CNC(=O)c1oc2ccc(S(=O)(=O)N3CCOCC3)cc2c1C | n | n | n | n
COc1cc(NC(=O)c2sc3ncnc(N(C)c4ccccc4)c3c2C)cc(OC)c1OC | 49.8 | n | n | n
c1cncc(CCNc2ccnc3c(-c4ccc5ccccc5c4)cnn23)c1 | 59 | n | n | n
Cc1ccc(C)c(NC(=O)C2CC3c4ccccc4C2c2ccccc23)c1 (stereo unspecified) | n | 2.0 | n | n
Cc1ccc(S(=O)(=O)Nc2ccc3c(c2)N(C(=O)c2cccs2)CCC3)cc1 | 49.6 | n | n | n
NC(=O)c1c(Cl)nsc1S(=O)(=O)Cc1ccccc1 | 46 | n | n | n
Cc1ccc(N=Cc2sc3ccccc3c2O)cc1 | 79.7 | n | n | n
O=C(NC1CC1)C1CCN(c2ccc(-c3ccccc3)nn2)CC1 | n | n | n | n
COc1ccc(Cl)cc1C(=O)Nc1nc2ccc(S(C)(=O)=O)cc2s1 | n | n | n | n
CCCCOc1ccccc1/C=C1/C(=O)ON=C1c1ccccc1 | n | n | 68 | n
CC1=C(C(=O)OCc2ccccc2)C(c2ccc(Cl)cc2)C(C(=O)OCc2ccccc2)=C(C)N1 | n | n | n | n
O=C(CCNC(=O)c1ccccc1Cl)NCCCN1CCOCC1 | n | n | n | n
CCc1ccc(C(=O)Nc2nc3ccccc3s2)cc1 | 50 | n | n | n
Nc1ccc(-c2nc3cc(Cc4ccc5oc(-c6ccc(N)cc6)nc5c4)ccc3o2)cc1 | n | n | n | n
COc1ccc(Nc2nc(N3CCN(c4ccccc4OC)CC3)nc3[nH]ncc23)cc1 | n | n | n | n
O=C(NC12CC3CC(CC(C3)C1)C2)c1c(O)c2ccccc2[nH]c1=O | n | n | n | n
CC1CCc2nc(NC(=O)CSc3nc4ccccc4o3)sc2C1 (stereo unspecified) | 67 | n | n | n
SMILES | TEAD-YAP inh | FBW7 act | MITF inh | GPR151 ag
C/C=C/C(=O)N1c2ccc(OC)cc2C(C)=CC1(C)C | n | n | n | n
COc1ccc(/C=C2\N=C(c3ccc(OC)cc3Br)OC2=O)cc1 | n | n | n | n
N#Cc1ccc(OCC(=O)OCc2ccc(Br)cc2)cc1 | n | n | n | n
O=c1c(-c2ccc3c(c2)OCCO3)coc2cc(O)ccc12 | 55 | n | n | n
COc1ccc(CCNc2nc(-c3ccc(OC)cc3)nc3c2ncn3C(C)C)cc1 | n | n | n | n
Cn1nc2c(c1NC(=O)C1CCCN(S(=O)(=O)c3ccc(Cl)s3)C1)CCC2 (stereo unspecified) | 33 | n | n | n
CCCCOc1ccc(CSCCN)cc1 | 46 | n | n | n
CC1=C/C(=C\c2c(O)n(Cc3ccco3)c(=S)[nH]c2=O)C(C)=N1 | n | n | 83.5 | n
O=C(N/N=C/c1ccc(O)c(O)c1)N/N=C/c1ccc(O)c(O)c1 | n | n | 95 | n
COc1ccc(OC)c(NC(=O)c2ccccc2F)c1 | n | n | n | n
c1csc(-c2cnc3ccc(NCc4ccc5c(c4)OCO5)nn23)c1 | n | n | n | n
CCOC(=O)C1=C(C)N=c2s/c(=C\c3c(F)cccc3Cl)c(=O)n2C1c1ccc(C)cc1 (stereo unspecified) | n | n | n | n
CN1/C(=C\C(C[N+](=O)[O-])c2ccc3c(c2)OCO3)C(C)(C)c2ccccc21 (stereo unspecified) | 49 | n | n | n
Cc1sc(NC(=O)c2cc(-c3ccc(C(C)(C)C)cc3)nc3ccccc23)c(C(N)=O)c1C | 46 | n | n | n
CC1CN(Cc2cc([N+](=O)[O-])c3cccnc3c2O)CC(C)O1 (stereo unspecified) | 53.8 | n | 83.7 | n
COc1cccc(C2C(C#N)=C(N)Oc3c2ccc2ccccc32)c1 (stereo unspecified) | 58 | n | n | n
CC1CCCCC1NC(=O)CNC(=S)N(Cc1cccs1)C1CCCCC1 (stereo unspecified) | n | n | n | n
Cc1cc(-n2cccn2)ccc1CN1CCN(C2CCCCC2)C(CCO)C1 (stereo unspecified) | n | n | n | n
O=[N+]([O-])c1cccc(S(=O)(=O)NCCc2cn3ccsc3n2)c1 | n | 6.2 | n | n
COC(=O)c1cccc(NC(=O)COc2ccccc2Br)c1 | 43 | n | n | n
COc1ccc(Nc2nc(NCc3cccc(C(F)(F)F)c3)c3cc(OC)c(OC)cc3n2)cc1 | n | n | n | n
OC(COc1ccccc1)CN1CCN(c2ccc3cccc(-c4ccncc4)c3n2)CC1 (stereo unspecified) | n | n | n | n
O=C(c1ccco1)N1CCN(C(=O)C2CCN(c3ccc(-c4ccccc4)nn3)CC2)CC1 | n | n | n | n
CCC(C)n1c(SCc2ccccc2C)nc2ccsc2c1=O (stereo unspecified) | 47 | n | n | n
CCn1nnc(NC(=O)c2ccc(C)cc2Cl)n1 | n | n | n | n
SMILES | TEAD-YAP inh | FBW7 act | MITF inh | GPR151 ag
CCOC(=O)C1=C(C)NC(=S)N(C(C)=O)C1c1ccc(C)cc1C (stereo unspecified) | n | n | n | n
CCCOC(=O)CSC1=C(C#N)C(c2ccc(O)cc2)CC(=O)N1 (stereo unspecified) | n | n | n | n
O=C(Nc1cc([N+](=O)[O-])ccc1F)c1ccccc1 | n | n | n | n
COc1ccc(C(=O)COC(=O)c2cc([N+](=O)[O-])cc([N+](=O)[O-])c2)cc1 | n | n | n | n
O=C(O)CCCN1C(=O)/C(=C/c2c(F)cccc2Cl)SC1=S | 59.8 | n | n | n
O=C(OCC1CCCO1)c1cccc(C(F)(F)F)c1 (stereo unspecified) | n | n | n | n
CCCCOc1ccc(CSCCN=C(N)N)cc1 | n | n | n | n
O=C(Nc1cc([N+](=O)[O-])ccc1F)c1ccc(Br)cc1 | 39.1 | n | n | n
COC(=O)c1c(NC(=O)c2ccccc2)sc2c1CCCC2 | n | n | n | n
N#Cc1cc(-c2ccnc(Nc3ccc(N4CCC(O)CC4)cc3)n2)cc(N2CCOCC2)c1 | 47 | n | n | n
Cc1ccc(N2C(=N)S/C(=C/c3sccc3C)C2=O)cc1C | n | n | n | n
Cc1ncc([N+](=O)[O-])n1S(=O)(=O)c1ccccc1 | n | n | n | n
Cc1oc2cc(OCCN3CCOCC3)ccc2c(=O)c1-c1ccc(Br)cc1 | 37 | n | n | n

High-throughput results (PubChem BioAssay)
